Screens deposited in PubChem by National Center for Advancing Translational Sciences (NCATS).
Methyltransferases: Primary Screen for Target Class Profiling of Small Molecule Inhibitors of Methyltransferases; purified enzyme, MTase-Glo SAH luminescence; active compounds read low; calls only at 40 µM; hit rate 3.9% among 25,000; call rule not given here
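Each enzyme was reacted with SAM and its substrate, with compounds tested once at 40 uM; SAH formed was read by MTase-Glo luminescence.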
Calls only; 0 = inactive; + = active, no number; ! = not confirmed by another sample. This is one part of a sample in which hits are shown more often than they occur.

SMILES	Methyltransferases
CC1CCCC(NC(=O)C2(C)Cn3c(cc4sccc43)C(=O)N2CCc2ccccc2)C1C (stereo not drawn)	0
CCc1cc2c(cc3n2CC(C)(C(=O)NC2CCCCCC2)N(Cc2cccc(F)c2)C3=O)s1 (stereo not drawn)	0
CC12CCC3C1C(c1c(cc(O)c(C(=O)c4ccccc4)c1O)O2)C3(C)C (stereo not drawn)	+
COc1cc2nc(N3CCN(C(=O)COc4c(OC)cccc4C(C)C)CC3)nc(N)c2cc1OC	0
CCCn1c(=O)c2cc(Cl)ccc2n2c(SCC(=O)Nc3ccccc3C)nnc12	0
CCCn1c(=O)c2ccc(C(=O)NCC(C)C)cc2n2c(=O)n(CC(=O)Nc3ccccc3C)nc12	0
Cc1ccc(CNC(=O)CCc2nnc3n(Cc4ccccc4Cl)c(=O)c4ccccc4n23)cc1	0
Cc1ccc(Nc2nccc(N(C)c3ccc4c(C)n(C)nc4c3)n2)cc1S(N)(=O)=O	+
COc1ccc(-c2cc3n(n2)CC(C)(C(=O)NC2CCCCC2)N(Cc2ccccc2C)C3=O)cc1 (stereo not drawn)	0
O=C(Nc1cc2cc[nH]c2cn1)c1ccccc1	+
Nc1c(NC/C=C\COc2cc(CN3CCCCC3)ccn2)c(=O)c1=O	+
CC1(C)CCC2=C(O1)c1ccccc1C(=O)C2=O	+
COc1ccccc1CNC(=O)c1ncn2c1C(=O)N(C1CC1)C(C)(C(=O)NCc1ccc(C)cc1)C2 (stereo not drawn)	0
CCCn1c(=O)c2ccc(Cl)cc2n2c(=O)n(CC(=O)Nc3cccc(F)c3)nc12	0
CC/C=C\CCO[C@@H]1O[C@H](CO)[C@@H](O)[C@H](O)[C@H]1O	+
COC(=O)C1=COC(OC2OC(CO)C(O)C(O)C2O)C2C(C)C(OC(C)=O)C(OC(=O)c3ccccc3)C12 (stereo not drawn)	0
C=C1C(=O)O[C@@H]2/C=C(\C)C(=O)/C=C/[C@](C)(O)C[C@@H](OC(=O)C(C)C)[C@@H]12	+
C=C1C(=O)O[C@@H]2CC(C)=C([C@@H](C)CCCO)[C@@H](OC(=O)C(C)C)[C@H]12	+
COc1cccc(CCC(=O)N2CCC(OCC3CC3)C2)c1 (stereo not drawn)	0
CC1(C(=O)NC2CCCC2)Cn2c(ccc2-c2ccco2)C(=O)N1CCc1ccccc1 (stereo not drawn)	0
COc1ccc(Cl)cc1NC(=O)N1CCn2cccc2C1C(C)C (stereo not drawn)	0
CC(=O)Nc1c2n(c3ccccc13)CC(C)(C(=O)NC1CCCC1)N(Cc1ccccc1C)C2=O (stereo not drawn)	0
COc1cc2c(NC3CCN(CC4CCCCC4)CC3)nc(N3CCCN(C(C)C)CC3)nc2cc1OCCCN1CCCCC1	+!
CCC(C)C(=O)OC[C@H]1O[C@H](O[C@H]2O[C@H](CO)[C@@H](O)[C@H](O)[C@H]2O)[C@H](O)[C@@H](O)[C@@H]1O (stereo partly drawn)	0
CN1CCc2c(c3ccccc3n2Cc2ccc(C(=O)NO)cc2)C1	+!
SMILES	Methyltransferases
CCOC(=O)CNC(=O)N1Cc2c(sc3c2CCCC3)-n2cccc2C1c1ccc(CC)cc1 (stereo not drawn)	0
O=C(CCn1ccc2cc(S(=O)(=O)N3CCCCC3)ccc21)NCCc1ccc(Cl)cc1	0
CCC(C)NC(=O)CSc1nnc2n(Cc3ccc(C)cc3)c(=O)c3ccccc3n12 (stereo not drawn)	0
Cc1ccc(CN2CC(=O)N(Cc3cccc(F)c3)c3ccccc3S2(=O)=O)cc1	0
Cc1cc(C)cc(N2C(=O)c3ccc(-c4ccco4)n3CC2(C)C(=O)NC2CCCC2)c1 (stereo not drawn)	0
Cc1cnc(CCNC(=O)Cc2ccncc2)n1CC1CC1	0
CC(C)=CCC[C@](C)(O[C@@H]1O[C@H](CO)[C@@H](O)[C@H](O)[C@H]1O)[C@H]1CC[C@]2(C)[C@@H]1[C@H](O)CC1[C@@]3(C)CC[C@H](O)C(C)(C)C3[C@@H](O[C@@H]3O[C@H](CO)[C@@H](O)[C@H](O)[C@H]3O[C@@H]3O[C@@H](C)[C@H](O)[C@@H](O)[C@H]3O)C[C@]12C (stereo partly drawn)	0
CC(C)n1nc(-c2ccc3oc(N)nc3c2)c2c(N)ncnc21	0
O=C(CCc1nnc2n(Cc3ccc(Cl)cc3)c(=O)c3ccccc3n12)N1CC=C(c2ccccc2)CC1	0
O=C(Nc1ncc([N+](=O)[O-])s1)c1ccccc1O	0
CN1C(=O)c2cc(C(=O)NCc3cccc(Cl)c3)nn2CC1(C)C(=O)NC1CCCCCC1 (stereo not drawn)	0
O=C(Cc1ccccc1)OC[C@H]1O[C@H](O[C@H]2O[C@H](CO)[C@@H](O)[C@H](O)[C@H]2O)[C@H](O)[C@@H](O)[C@@H]1O	0
CC1(C)[C@H]2CC[C@@H](CNC(=O)c3ccc4ccccc4n3)[C@@H]1C2	0
COCCCNC(=O)c1ccc(Cn2c(=O)c3ccccc3n(Cc3ccc(C(C)C)cc3)c2=O)cc1	0
CC(C)Cn1c(=O)c2ccccc2n2c(=O)n(CC(=O)Nc3ccc(Cl)cc3)nc12	0
COc1ccc(NC(=O)CCc2nnc3n(Cc4ccc(Cl)cc4)c(=O)c4ccccc4n23)cc1OC	0
NC1(c2ccc(-c3nc4ccn5c(=O)[nH]nc5c4cc3-c3ccccc3)cc2)CCC1	+
COc1cccc(CN2C(=O)c3cc(-c4ccco4)nn3CC2(C)C(=O)NC2CCCCC2)c1 (stereo not drawn)	0
Nc1nc(NCc2ccc(N3CCCC3=O)cc2)cc(C2CC(O)C2)n1 (stereo not drawn)	0
CN1C(=O)c2cc(C(=O)NCc3cccc(Cl)c3)nn2CC1(C)C(=O)NCc1ccc(F)cc1 (stereo not drawn)	0
O=c1c2ccccc2n2c(=O)n(Cc3c(F)cccc3Cl)nc2n1CCc1ccccc1	0
O=c1[nH]c2ccc(S(=O)(=O)Nc3ccc(N4CCOCC4)cc3)cc2[nH]1	0
COc1c2c(c(C)c3c1C(=O)OC3)OC1(C)CC(O)C34OC(OC)(CC(O)C3(C)C1C2)OC4(C)C (stereo not drawn)	+
CCCn1c(=O)c2cc(Cl)ccc2n2c(SCC(=O)NCc3ccc(C)cc3)nnc12	0
COc1cccc(N2CCN(C(=O)c3ccc4c(=O)nc5c(-c6ccccc6)n[nH]n5c4c3)CC2)c1	0
COc1ccc(-c2cc3n(n2)CC(C)(C(=O)NCc2ccccc2)N(CCc2ccc(SC)cc2)C3=O)cc1 (stereo not drawn)	0
O=S(=O)(c1ccccc1)c1nnn2c1nc(N1CCCCC1)c1ccccc12	0
CC(C(=O)N1CCCCC1)n1ccc2cc(S(=O)(=O)N3CCCC3)ccc21 (stereo not drawn)	0
CC(C)Oc1ccc(CN2C(=O)c3cc(C4CC4)nn3CC2(C)C(=O)NC2CCCCCC2)cc1 (stereo not drawn)	0
C=CCn1c(=O)c2ccc(C(=O)NC(C)CC)cc2n2c(=O)n(CC(=O)Nc3ccc(F)cc3)nc12 (stereo not drawn)	0
